# From PubChem
# BoNT-A LC inh2: BoNT A light chain protease inhibition; multiplex microsphere protease substrate cleavage, flow cytometry; inhibition, % at 10 µM; hit rate 0.17% among 360,000; AID 588499; further: plate controls were buffer without enzyme for full effect and enzyme alone for no effect
# BJeLR viability: BJeLR cell viability loss | BJeLR (HRASV12) viability, CellTiter-Glo ATP luminescence, 48 h | inhibition, % (test concentration not listed) | hit rate 0.17% among 300,000 | AID 1554; in the data active means inhibition above about 50%; inconclusive means no clear call, values can overlap the other calls
# Bead autofluor: flagged as autofluorescent in microsphere protease counterscreen. compound autofluorescence counterscreen, microsphere flow cytometry; hits give high values. fluorescence intensity (no concentration beside the values). hit rate 3.1% among 360,000; in the data active means fluorescence intensity above about 16000; inconclusive means no clear call, values can overlap the other calls
# BoNT F protease: blocks Botulinum neurotoxin F light chain protease. inhibition, % at 10 µM. hit rate 0.22% among 360,000. Multiplex microsphere protease cleavage assay, flow cytometry; in the data active means inhibition above about 35%, passing the limit was not always enough; inconclusive means no clear call, values can overlap the other calls; further: plate controls were buffer without enzyme for full effect and enzyme alone for no effect
# Anthrax LF inh2: anthrax lethal factor protease inhibition; P15917; multiplex microsphere protease cleavage assay, LF; inhibition, % at 10 µM; hit rate 0.12% among 360,000; AID 588501; further: plate controls were buffer without enzyme for full effect and enzyme alone for no effect
# Target sequence (P15917 whole entry, looked up): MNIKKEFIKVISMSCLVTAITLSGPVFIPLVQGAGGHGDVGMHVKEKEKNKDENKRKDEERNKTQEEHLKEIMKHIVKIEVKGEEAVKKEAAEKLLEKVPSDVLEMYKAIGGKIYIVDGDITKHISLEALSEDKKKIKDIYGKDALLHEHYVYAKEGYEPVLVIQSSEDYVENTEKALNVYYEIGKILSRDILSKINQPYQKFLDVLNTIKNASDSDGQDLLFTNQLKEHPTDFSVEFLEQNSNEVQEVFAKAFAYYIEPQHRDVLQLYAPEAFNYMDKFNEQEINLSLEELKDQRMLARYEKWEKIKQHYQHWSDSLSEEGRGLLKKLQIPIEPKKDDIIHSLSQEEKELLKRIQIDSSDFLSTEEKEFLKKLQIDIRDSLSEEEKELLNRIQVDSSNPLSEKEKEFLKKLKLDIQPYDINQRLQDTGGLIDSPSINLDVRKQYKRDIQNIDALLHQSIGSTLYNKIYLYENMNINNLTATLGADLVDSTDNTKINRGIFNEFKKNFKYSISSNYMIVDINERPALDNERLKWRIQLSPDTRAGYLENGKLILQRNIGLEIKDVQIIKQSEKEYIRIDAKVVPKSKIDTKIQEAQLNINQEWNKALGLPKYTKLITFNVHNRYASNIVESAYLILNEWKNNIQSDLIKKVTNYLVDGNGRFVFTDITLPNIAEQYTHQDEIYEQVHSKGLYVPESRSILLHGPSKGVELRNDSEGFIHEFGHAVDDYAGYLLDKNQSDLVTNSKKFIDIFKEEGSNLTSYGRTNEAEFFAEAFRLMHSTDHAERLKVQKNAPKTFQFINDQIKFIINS
# An asterisk follows results filed as active; ? = inconclusive; · = not tested or not shown; ! = not confirmed by another sample. Hits are enriched below; roughly 3.5% of the tested compounds scored in any of these assays. Unless noted, no stated cut-off is given here; in the data, active means inhibition above about 30%; inconclusive means no clear call, values can overlap the other calls; inactive means below that.
SMILES,BoNT-A LC inh2,BJeLR viability,Bead autofluor,BoNT F protease,Anthrax LF inh2
O=C(CSc1ccccn1)N1CCN(c2cccc(Cl)c2)CC1,-1,4,9783,-6,-5
CC1=C(C(=O)N2CCCCCC2)CC(CC(=O)NCCCN(C)C)C(=O)N1Cc1ccc(F)cc1 (configuration not stated),0,·,5495,6,-8
O=C(COc1ccc2ccccc2c1Br)Nc1ncn[nH]1,4,4,21352*,4,-6
OC(CN(c1ccccc1)c1ccccc1)Cn1cnc2ccccc21 (configuration not stated),0,3,4687,-13,-8
Cn1c(SCc2ccc(F)cc2)nnc1-c1ccccn1,-3,13,23620*,-2,-2
CCc1ccc(N/C(SCc2ccccc2C)=C(/C#N)C(=O)NCc2ccco2)cc1,-2,·,17346*,-4,-5
Cc1ccc(S(=O)(=O)n2cnc3ccccc32)cc1,1,-3,16399*,2,-4
O=C(Nc1cccnc1)Nc1ccc(Br)cc1Cl,0,8,16594*,-2,-3
COc1ccc(Cc2nc(-c3ccc(NC(=O)c4cccnc4)cc3)no2)cc1,1,90*,2307,10,2
N#Cc1nc(-c2ccc(OCc3ccc(Cl)cc3)cc2)oc1N1CCC(C(N)=O)CC1,0,10,5242,-3,-5
Cc1occc1C(=O)Nc1ccc2c(c1)OCCO2,?,16,20875*,1,-8
Cc1nnc(-c2cccc(Br)c2)c2cn(-c3ccccc3)nc12,15,-5,32979*,27,8
Cc1ccc(C)c(S(=O)(=O)NCc2ccc(C(=O)NCc3ccco3)cc2)c1,0,5,3811,?,-4
Cc1ccc(-c2cn(S(=O)(=O)c3ccc(C)cc3)nc2N)cc1,-2,-9,24762*,-5,0
CN1CCC(N(C)C(=O)c2ccc(Cl)c(S(=O)(=O)N(C)c3ccc(Cl)cc3)c2)CC1,0,·,3696,0,2
COc1ccc(CCNS(=O)(=O)c2cccc(F)c2)cc1OC,2,·,15520,1,-1
O=C(Nc1ccc2c(c1)CCC2)c1cnccn1,2,3,20322*,1,-2
CCn1cc(C(=O)NCc2ccc3c(c2)OCO3)c(=O)c2cc(S(=O)(=O)N(C)C)ccc21,1,-12,9237,3,-2
Cc1cc(C(C)(C)C)cc(S(=O)(=O)Nc2cccc(C(=O)O)c2)c1C,4,3,20337*,5,-10
CCCCn1c(N)c(N(CC(C)C)C(=O)C2CCN(S(=O)(=O)c3ccc(C)cc3C)CC2)c(=O)[nH]c1=O,·,4,·,·,·
Cc1ccc(-n2c([C@@H]3C[C@H]3c3ccccc3)n[nH]c2=S)cc1,0,4,2219,-3,1
Cc1cccc2cc(/C=C3\N=C(c4ccccc4)OC3=O)c(N3CCOCC3)nc12,124*,-10,3098,41*,65*
CN1CCN(C2=CC3=CC(=C(C#N)C#N)CCC3CC2)CC1 (configuration not stated),-7,·,17359*,12,0
Cc1ccc(N2CC(C(=O)Nc3nnc(C(C)C)s3)CC2=O)cc1 (configuration not stated),1,3,22336*,2,2
COc1ccc(CCNC(=O)C2CCN(S(=O)(=O)N3CCCCCC3)CC2)cc1OC,3,7,22454*,4,-6
SMILES,BoNT-A LC inh2,BJeLR viability,Bead autofluor,BoNT F protease,Anthrax LF inh2
CC(=O)Nc1ccc(NC(=O)CN(c2cccc([N+](=O)[O-])c2)S(C)(=O)=O)cc1,0,69*,4305,-4,-3
COc1cccc(Nc2nc(C(N)C3CCCCC3)cs2)n1 (configuration not stated),0,·,3751,-20,-9
Oc1ccc(O)c2c1C1c3ccccc3C2c2ccccc21,·,-12,·,·,·
CNc1ccc(Br)cc(C(=O)/C=C/c2cccc(Cl)c2Cl)c1=O,17,·,4303,-2,7
ON=C1c2ccccc2-c2ccccc21,-2,-1,3753,3,1
CCN(CC)c1ccc2cc(-c3nnc(-c4ccccc4)o3)c(=O)oc2c1,8,8,4020,18,10
CCn1nc(C)c(NC(=O)c2cc(Br)ccc2Cl)c1C,0,-2,19900*,-1,-5
C=CCNC(=S)NNC(=O)c1cccc2ccccc12,-1,-23,21284*,-1,-3
CCOC(=O)c1c(CSC(=N)N)n(-c2ccc(C)cc2)c2cc(Br)c(OC(C)=O)cc12,0,84*,9813,-40,-10
Cc1cccc(NC(=O)CSc2nnc(-c3ccc(S(=O)(=O)N4CCCC4)cc3)o2)c1,0,1,11414,-4,-1
Cc1cc(C)nc(N2CCC(C(=O)NCc3ccco3)CC2)n1,0,0,8698,-4,2
Cc1ccccc1C(=O)Nc1c(-c2cccs2)c(=O)c2ccccc2n1C,0,5,6025,6,-8
Cc1ccc(-c2nnc(N)s2)cc1,0,1,2326,7,1
CC1(C(=O)Nc2ccc(Cl)c(Cl)c2)CCN1C(=O)C1CCCCC1 (configuration not stated),-1,·,3755,-8,-4
CC(C)N1C(=O)C2(OCCCO2)c2cc(Br)ccc21,-7,5,4302,3,-6
O=C(c1ccc(Cl)cc1)c1oc2ccccc2c1CS(=O)c1ccc(Cl)cc1 (configuration not stated),?,6,22309*,1,-1
COc1ccc(OC)c(CN2C(=O)c3ccccc3C2c2nnnn2Cc2ccccc2)c1 (configuration not stated),0,·,5998,-4,1
Cc1cccc(N(C(=O)Nc2ccccc2)C2=NCC(C)S2)c1 (configuration not stated),-1,-3,6603,-19,-3
COc1ccc(CN2C(=O)CC(=O)NC2=O)cc1,?,-2,21705*,1,-3
O=C(NC1CCCCCC1)C1c2ccccc2C(=O)N1CCCN1CCOCC1 (configuration not stated),?,-7,20267*,-2,1
CCCC(C)C(=O)NC1CCSC1=O (configuration not stated),0,3,16556*,-5,1
CC1(NC(=O)COc2ccccc2-c2ccccc2)CCS(=O)(=O)C1 (configuration not stated),0,-4,16681*,-4,-5
CCC1CCCCN1C(=O)COc1ccc2c(c1)OCO2 (configuration not stated),-2,-5,4280,-3,3
CC(C)CCOCc1nc2sc3c(c2c(=O)[nH]1)CCC(C)C3 (configuration not stated),-1,-2,9391,-8,-3
COc1cccc(-c2nc3ccccc3s2)c1O,0,-1,4302,-5,-5
CCC1=Nc2cc(C(=O)NCc3ccco3)ccc2Sc2ccc(C)cc21,-2,62*,7855,-2,-2
CC(C)CC(C(=O)NCC1CCCO1)N(C(=O)Cn1nnc(-c2ccc(F)cc2)n1)c1ccccc1F (configuration not stated),-3,-3,21995*,-9,-5
